Test results from PubChem BioAssay AID1159580 (chemical genetic matrix, 2015).
Hit rate of the full screen: of about 5,500 compounds, about 2,000 (36%) were called active. About 18% were inconclusive and are not listed. Cut-off read from the data, not from the text of the source: active = normalized growth mostly below about 0.91 (no sharp cut-off); inconclusive = no clear call, values can overlap the other calls; inactive = mostly above about 0.92. Some of the results follow.

Test: chemical genetic growth profiling, strain panel (AID 1159580);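 note: tested at 20 µM; growth read once vehicle control cultures reached saturation at 30 °C; 1 = growth at the plate median or of vehicle wells; lower values mean less growth of the strain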
Details: S. cerevisiae deletion strains, growth OD

Measured: normalized growth

COC1C(O)C(C)OC(O[C@H]2CC[C@]3(C=O)C4C(CC[C@]3(O)C2)[C@@]2(O)CC[C@H](C3=CC(=O)OC3)[C@@]2(C)C[C@H]4O)C1O (stereo partly drawn)
inactive: locus YHR030C, strain SLT2, stronger effect = lower value 1.07 | locus YHR079C, strain IRE1, stronger effect = lower value 1.08 | locus YJL095W, strain BCK1, stronger effect = lower value 1.04 | locus YJR066W, strain TOR1, stronger effect = lower value 0.979 | locus YLR113W, strain HOG1, stronger effect = lower value 0.968 | locus YNL183C, strain NPR1, stronger effect = lower value 0.988 | locus YOR231W, strain MKK1, stronger effect = lower value 1.01 | locus YPL256C, strain CLN2, stronger effect = lower value 1.12
